# Experimental data published in the OligoGym collection.
# Experiments:
# Assay in all cases: pooled miR-30 sensor sort-seq; sequence = guide strand
# Conditions in all cases: shRNA
# EIF3M = molecular target: EIF3M
# ELF2 = molecular target: ELF2
# EIF4EBP2 = molecular target: EIF4EBP2
# ENAM = molecular target: ENAM
# EPC2 = molecular target: EPC2
# EPB41 = molecular target: EPB41
# EPAS1 = molecular target: EPAS1
# Further: reference of the scale not given here.
sequence,measurement,setting,value
TGAAGCAGCATCACTCTTCTTA,sensor-assay potency score (higher = more potent),EIF3M,0.0165
TTTGTCTGCAGTTGACACTGTG,sensor-assay potency score (higher = more potent),ELF2,0.266
TTGTCTTATCTGTACAGTGTGC,sensor-assay potency score (higher = more potent),ELF2,-0.612
ATAGTCATGAGGTAGCTGCGCG,sensor-assay potency score (higher = more potent),EIF4EBP2,-0.462
TTTCTGTCATAAATGATTCGAG,sensor-assay potency score (higher = more potent),EIF4EBP2,-0.301
TCAAATTGTTTACTTCTACTTT,sensor-assay potency score (higher = more potent),EIF4EBP2,-0.42
TAAATGATTCGAGTTCCTCCCG,sensor-assay potency score (higher = more potent),EIF4EBP2,0.0359
TTCTGTCATAAATGATTCGAGT,sensor-assay potency score (higher = more potent),EIF4EBP2,-1.23
AAACTTTCTGTCATAAATGATT,sensor-assay potency score (higher = more potent),EIF4EBP2,-1.63
TACTTTGGAGTCTTCAATTAAG,sensor-assay potency score (higher = more potent),EIF4EBP2,-1.27
AATAGTCATGAGGTAGCTGCGC,sensor-assay potency score (higher = more potent),EIF4EBP2,-0.823
TGATTCGAGTTCCTCCCGGTGT,sensor-assay potency score (higher = more potent),EIF4EBP2,-0.789
TGGTGCAATAGTCATGAGGTAG,sensor-assay potency score (higher = more potent),EIF4EBP2,-1.72
TGATTTTCTACTCCATTGCTGG,sensor-assay potency score (higher = more potent),ELF2,-0.423
TTTGTCATCATCTATGACCACT,sensor-assay potency score (higher = more potent),ELF2,-0.807
TCGCTGATGGCCACGGTGCGGG,sensor-assay potency score (higher = more potent),EIF4EBP2,-1.63
ATGTTTCCTGTCGTGATTGTTC,sensor-assay potency score (higher = more potent),EIF4EBP2,-0.959
TTGTTCAAGTTGTTCAAATTGT,sensor-assay potency score (higher = more potent),EIF4EBP2,-0.233
TTGATTTTCTACTCCATTGCTG,sensor-assay potency score (higher = more potent),ELF2,0.197
TAGATCTAAAAGAAACTCCCAC,sensor-assay potency score (higher = more potent),ELF2,0.171
AATTGTTTACTTCTACTTTGGA,sensor-assay potency score (higher = more potent),EIF4EBP2,0.534
TACTTCTACTTTGGAGTCTTCA,sensor-assay potency score (higher = more potent),EIF4EBP2,-0.613
AAATGATTCGAGTTCCTCCCGG,sensor-assay potency score (higher = more potent),EIF4EBP2,-0.69
TAGTAGTATCTCAAAGCTCGTC,sensor-assay potency score (higher = more potent),ELF2,-0.0908
TAGTCATGAGGTAGCTGCGCGG,sensor-assay potency score (higher = more potent),EIF4EBP2,-1.17
TTGTTCAAATTGTTTACTTCTA,sensor-assay potency score (higher = more potent),EIF4EBP2,-0.655
TATGACTGCACTGATAACTCGA,sensor-assay potency score (higher = more potent),ELF2,0.372
ATCTTCTTCACTGATGTCGATG,sensor-assay potency score (higher = more potent),EIF3M,-1.42
ATCATCATAAACCAGAACCTGG,sensor-assay potency score (higher = more potent),ELF2,-0.854
TTCAATTAAGGTGCCAGGGCTA,sensor-assay potency score (higher = more potent),EIF4EBP2,-0.657
TTCACTTTTGTCATCATCTATG,sensor-assay potency score (higher = more potent),ELF2,-0.773
AATGATTCGAGTTCCTCCCGGT,sensor-assay potency score (higher = more potent),EIF4EBP2,0.498
TGAAATACCACTGTCTTCCTGA,sensor-assay potency score (higher = more potent),ENAM,0.779
TTGCTGTTTCTGCTGAAGCTGG,sensor-assay potency score (higher = more potent),EPC2,-1.06
TAAAACTTTACATTAAATGTAA,sensor-assay potency score (higher = more potent),EPB41,-0.313
TTTCTCTAAACACTTGCTGTGC,sensor-assay potency score (higher = more potent),EPC2,-0.595
TTCTTTGCCTTCTTCCTCGGAC,sensor-assay potency score (higher = more potent),EPB41,-0.102
TTGGTCACTGACATGTCTGGGT,sensor-assay potency score (higher = more potent),EPB41,-0.161
ATCTTCTCTGAGTTCTTCCTGA,sensor-assay potency score (higher = more potent),EPB41,-0.459
ATAATTTCTTAGCTGCTCGGTA,sensor-assay potency score (higher = more potent),EPB41,-0.474
TGTTTGACAAGATTCCTCCTGC,sensor-assay potency score (higher = more potent),EPB41,0.721
TTGCATCTGAACTAACTGCTGC,sensor-assay potency score (higher = more potent),EPC2,0.128
TTGATCTCCTCTTGACTCTTGT,sensor-assay potency score (higher = more potent),EPB41,0.588
TTAGCTGCTCGGTAACTGGGAA,sensor-assay potency score (higher = more potent),EPB41,-0.397
TTATGTCTTCTGTTAACTGTGC,sensor-assay potency score (higher = more potent),EPB41,-0.0684
TTTACTTCTATTTTGGAGCACT,sensor-assay potency score (higher = more potent),EPB41,-0.574
TTCATAAACTGTGTCATCCAAC,sensor-assay potency score (higher = more potent),EPB41,-0.828
TTGTTGTAGACTTTCACCTGGC,sensor-assay potency score (higher = more potent),EPAS1,0.403
TTCTTCACTATCACTGTCCTGT,sensor-assay potency score (higher = more potent),EPC2,0.612
TTTGTAGAAACAACCAGCCTGG,sensor-assay potency score (higher = more potent),EPB41,0.246
TTCTGGGTCGTAGTCTCCCAGT,sensor-assay potency score (higher = more potent),EPB41,-1.42
TCACACATGATGATGAGGCAGG,sensor-assay potency score (higher = more potent),EPAS1,-0.0655
TATCTTGTTATGTCTTCTGTTA,sensor-assay potency score (higher = more potent),EPB41,-0.573
TTGACAAGATTCCTCCTGCTGA,sensor-assay potency score (higher = more potent),EPB41,-0.541
TAGAGCACTAGCTTGCCTGGTC,sensor-assay potency score (higher = more potent),EPB41,0.107
TTCACCTCACAGTCATATCTGG,sensor-assay potency score (higher = more potent),EPAS1,-0.278
TTATTGTTCACAGTCTGCCCTG,sensor-assay potency score (higher = more potent),EPC2,-0.344
TTGAACAATTCTGATATCCTAA,sensor-assay potency score (higher = more potent),EPB41,-0.113
TTTACTTGCTGTACGCTCGAAG,sensor-assay potency score (higher = more potent),EPB41,0.135
TTTTTCTCTAAACACTTGCTGT,sensor-assay potency score (higher = more potent),EPC2,-0.823
